Hits are enriched below; roughly 7.3% of the tested compounds scored in any of these assays.
HEK cytotox – cytotoxic compounds in HEK 293 cells; 94,000 compounds, 6.6% hits; Potency, µM (highest dose often 115 µM), inactives show at the top dose activity change, negative = cytotoxicity, usual class: inhibitors; HEK 293 viability, ATP luminescence (CellTiter-Glo), 48-72 h; further: potency means the concentration at half of the fitted maximal effect; nearly all actives have a fitted effect of over 60% in size
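Luminescence from cellular ATP, measured with CellTiter-Glo, indicates HEK 293 viability. Cells plated at 250 cells/well are treated with compound for 48 or 72 hr at 37 degree Celsius before reagent addition.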
IP6K1 inhibitor – IP6K1 kinase inhibition. IP6K1 kinase, ADP-Glo luminescence, 2 h; hits give low values. activity change, % (series mostly up to about 58 µM). 140,000 compounds, 0.81% hits. AID 1645851. Q92551; in the data active means activity change below about -25%
Target sequence (Q92551 whole entry, looked up): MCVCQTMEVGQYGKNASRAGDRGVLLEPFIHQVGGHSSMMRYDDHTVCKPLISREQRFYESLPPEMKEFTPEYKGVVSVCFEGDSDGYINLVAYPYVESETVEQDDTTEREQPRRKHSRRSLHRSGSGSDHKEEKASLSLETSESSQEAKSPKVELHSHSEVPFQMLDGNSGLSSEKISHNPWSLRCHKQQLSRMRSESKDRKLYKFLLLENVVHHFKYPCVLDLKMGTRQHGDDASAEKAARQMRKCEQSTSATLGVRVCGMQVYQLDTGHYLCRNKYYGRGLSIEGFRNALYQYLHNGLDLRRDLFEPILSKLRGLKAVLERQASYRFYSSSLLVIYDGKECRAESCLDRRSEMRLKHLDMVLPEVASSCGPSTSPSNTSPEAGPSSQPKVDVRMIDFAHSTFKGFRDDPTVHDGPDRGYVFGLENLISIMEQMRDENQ
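ADP-Glo luminescence measures ADP made by human IP6K1 during a 2 h RT reaction with ATP/IP6 (mix at 1.3 mM/130 uM); top library doses 57.5 and 19.1 uM final.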
NIH3T3 tox – kills NIH 3T3 cells; AID 1345082; Potency, µM (series often up to 96.7 µM), for the others: at the top dose activity change, negative = cytotoxicity, most hits filed as inhibitors; NIH 3T3 viability, CellTiter-Glo ATP luminescence, 48-72 h; 94,000 compounds, 4.3% hits; further: potency means the concentration at half of the fitted maximal effect; nearly all actives have a fitted effect of over 55% in size
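NIH 3T3 cells at 400 cells/well received 23 nL of compound by pintool and were incubated 48 or 72 h at 37 °C. Viability was read as ATP-coupled CellTiter-Glo luminescence.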
FLuc inh – inhibitors of firefly (Photinus pyralis) luciferase. P08659. Potency, µM (doses to about 115 µM), actives largely listed as inhibitors. 76,000 compounds, 2.5% hits. purified P. pyralis luciferase, luminescence, biochemical; further: potency means the concentration at half of the fitted maximal effect; nearly all actives have a fitted effect of over 65% in size
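FLuc 10nM, D-luciferin 10uM, ATP 10uM, Mg acetate 10mM, Tris acetate pH 7.5, Tween/BSA; cpd qHTS; enzyme added last; CCD luminescence.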
SNCA expr inh – reduces expression of the alpha-synuclein gene; Potency, µM (series often up to 57.2 µM), without a hit: at the highest dose activity change, negative = inhibition, actives largely listed as inhibitors; HEK-293 SNCA-luciferase knock-in, luminescence, 24 h; 140,000 compounds, 0.17% hits;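 further: potency means the concentration at half of the fitted maximal effect; plate controls were DMSO cells for no effect and cell-free wells for full effect; nearly all actives have a fitted effect of over 45% in size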
HEK293 viab – cell viability loss counter-screen. AID 1671193. 150,000 compounds, 0.12% hits. Potency, µM (highest dose often 57.1 µM), without a hit: at the top dose activity change, negative = cytotoxicity, most hits filed as cytotoxic. HEK-293-SNCA-luc viability, GF-AFC fluorescence, 24 h;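 further: potency means the concentration at half of the fitted maximal effect; 0% = DMSO-treated cells and -100% = medium-only wells without cells; nearly all actives have a fitted effect of over 30% in size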
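Cytotoxicity counterscreen: after 24 h compound treatment of genome-edited SNCA-luciferase HEK-293 cells, live-cell protease substrate GF-AFC read by fluorescence after 30 min; activity scaled between DMSO (0%) and medium-only (-100%), curves Hill-fitted.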
Starred values were filed as active, the others as inactive; [ ] = another dose, or the depositor's remark. Unless noted, the call rests on the fitted dose curve; in most records, active means well fitted curve in the direction sought with a large enough effect; inconclusive means small, poorly fitted or top-dose-only effect, or another doubt; inactive means no such curve, though single readings can be large; an effect the other way counts as inactive or inconclusive. Unless noted, on the % scale 0 is the no-effect control and ±100 the full control effect.

Screening O=C(Nc1cc(F)cc(F)c1)N1CCCC2(C1)Nc1cccnc1NC2=NC1CCCC1 (centres undefined) returned HEK cytotox 40µM*, IP6K1 inhibitor 0, NIH3T3 tox inconclusive, FLuc inh inactive, SNCA expr inh -17% and HEK293 viab -14%.
CCOc1ccc(C2Cn3nnc(-c4nc(-c5ccncc5)no4)c3CO2)cc1 (centres undefined) was read as HEK cytotox -29%, IP6K1 inhibitor 0, NIH3T3 tox -34%, FLuc inh inactive, SNCA expr inh 12% and HEK293 viab 5%.
CCc1cccc(NC(=O)N2CCCC(c3noc(COc4ccccc4)n3)C2)c1 (centres undefined) was read as HEK cytotox inconclusive, IP6K1 inhibitor 39, NIH3T3 tox 32µM*, FLuc inh inactive, SNCA expr inh -27% and HEK293 viab 15%[12.5 µM].
Cc1noc(C)c1-c1cc2cc(C(C)C)oc2c(NC2CCOCC2)n1 was read as HEK cytotox 100µM*, IP6K1 inhibitor 0, NIH3T3 tox inconclusive, FLuc inh inactive, SNCA expr inh 2%[87.6 µM] and HEK293 viab -3%[87.6 µM].
For C=C1C(=O)[C@@]23C(CC[C@@H]1[C@H]2O)[C@@]12CO[C@]3(O)[C@@H](O)[C@@H]1C(C)(C)CC[C@@H]2O (some centres undefined) the results were IP6K1 inhibitor -1, SNCA expr inh 34µM* and HEK293 viab 30µM*.
CCOc1ccc(CC(=O)N2CCC(Cc3nc(-c4ccccc4)no3)CC2)cc1 was read as HEK cytotox 22µM*, IP6K1 inhibitor 9, NIH3T3 tox inconclusive, FLuc inh inactive, SNCA expr inh inconclusive and HEK293 viab -1%.
Cc1ccccc1CN1CC2(COCC1=O)CN(c1ccc(C(F)(F)F)cn1)C2 was read as HEK cytotox 89µM*, IP6K1 inhibitor 11, NIH3T3 tox inconclusive, FLuc inh inactive, SNCA expr inh 0%[87.6 µM] and HEK293 viab -7%[87.6 µM].
Screening COc1cccc(-c2cc(C3CCN(C(=O)c4ccc(Br)cc4)CC3)[nH]n2)c1 returned HEK cytotox inconclusive, IP6K1 inhibitor 1, NIH3T3 tox inconclusive, FLuc inh inactive, SNCA expr inh 23% and HEK293 viab -9%.
Cc1ccc(NC(=O)C2CC(=O)N(c3n[nH]c4cccc(F)c34)C2)c(C)c1 (centres undefined) was read as HEK cytotox 12%, IP6K1 inhibitor -11, NIH3T3 tox -9%, FLuc inh inactive, SNCA expr inh -2% and HEK293 viab 10%.
Cc1[nH]nc(CCC(=O)N2CCC3(CCCN(CC(C)(C)C)C3)C2)c1C (centres undefined) was read as HEK cytotox -11%, IP6K1 inhibitor -13, NIH3T3 tox -24%, FLuc inh inactive, SNCA expr inh 12% and HEK293 viab 3%.
For O=C(c1ccco1)N1CC(Oc2ccc(-c3nc(-c4ccccc4)no3)cc2)C1 the results were HEK cytotox 20µM*, IP6K1 inhibitor 11, NIH3T3 tox 28µM*, FLuc inh inconclusive, SNCA expr inh -3% and HEK293 viab -23%.
For Cc1ccc(-n2c(C3CCN(C(=O)c4ccc(C)c(C)c4)CC3)n[nH]c2=O)cc1 the results were HEK cytotox -11%, IP6K1 inhibitor 22, NIH3T3 tox inconclusive, FLuc inh inactive, SNCA expr inh 11% and HEK293 viab -6%.
`CC(C)(C)C(=O)NC1CCN(Cc2cccc(-c3cccs3)c2)CC1` gave HEK cytotox inconclusive, IP6K1 inhibitor 2, NIH3T3 tox inconclusive, SNCA expr inh 9%[87.6 µM] and HEK293 viab -2%[12.5 µM].
Screening Cc1ccc(-c2ncc(NC(=O)c3ccc(F)c(F)c3)cn2)cc1 returned HEK cytotox 9%, IP6K1 inhibitor -6, NIH3T3 tox inactive, FLuc inh inactive, SNCA expr inh 21% and HEK293 viab 0%.
`O=C(c1nccc2ccccc12)N1CCc2c(nc(-c3ccc(F)cc3)[nH]c2=O)C1` gave HEK cytotox inconclusive, IP6K1 inhibitor 18, NIH3T3 tox 14µM*, FLuc inh inactive, SNCA expr inh -11% and HEK293 viab -10%.
Screening CC(C)C(=O)N1CCN(c2nccc(Nc3ccccc3Cl)n2)CC1 returned HEK cytotox 40µM*, IP6K1 inhibitor 17, NIH3T3 tox inconclusive, SNCA expr inh 91% and HEK293 viab 1%.
CS(=O)(=O)NC[C@H]1O[C@@H](CO)[C@@H](O)[C@H]1N1CCc2ccccc2C1 was read as HEK cytotox inactive, IP6K1 inhibitor -1, NIH3T3 tox inactive, FLuc inh inactive, SNCA expr inh 13%[87.6 µM] and HEK293 viab 1%[87.6 µM].
For O=C(Nc1ccc(Cl)cc1Cl)c1cccn2cncc12 the results were HEK cytotox inconclusive, IP6K1 inhibitor 3, NIH3T3 tox inconclusive, FLuc inh 45µM*, SNCA expr inh 94%[87.6 µM] and HEK293 viab 2%[87.6 µM].
CC(=O)Nc1cccc(-c2csc(CN3CCCC(C)(NC(C)=O)C3)c2)c1 (centres undefined) was read as HEK cytotox inconclusive, IP6K1 inhibitor 12, NIH3T3 tox -14%[138 µM], FLuc inh inactive, SNCA expr inh 30%[87.6 µM] and HEK293 viab -1%[87.6 µM].
Screening C#CCNC(=O)c1nc(-c2ccc(Cl)nc2)c2ccccn12 returned HEK cytotox 50µM*, IP6K1 inhibitor 11, NIH3T3 tox inconclusive, SNCA expr inh 23% and HEK293 viab -9%.
Screening COCCN1Cc2ccc(Nc3cccnc3)nc2C(C)(C(=O)Nc2ccccc2C)C1 (centres undefined) returned HEK cytotox inconclusive, IP6K1 inhibitor 11, NIH3T3 tox inconclusive, FLuc inh 63µM*, SNCA expr inh -24%[87.6 µM] and HEK293 viab -13%[87.6 µM].
`COc1cccc(-c2cccc(C(=O)N3CCN(C(=O)Nc4ccc(Cl)cc4)CC3)c2)c1` gave HEK cytotox 89µM*, IP6K1 inhibitor 0, NIH3T3 tox inconclusive, SNCA expr inh inconclusive and HEK293 viab -3%[12.5 µM].
Screening CCC(=O)N(C1CCOCC1)C1CCN(S(=O)(=O)c2ccccc2F)CC1 returned HEK cytotox 13%, IP6K1 inhibitor 5, NIH3T3 tox -9%, FLuc inh inactive, SNCA expr inh 5% and HEK293 viab 12%.
`Nc1nc(N)c(S(=O)(=O)c2ccccc2)c(Nc2ccccc2)n1` gave IP6K1 inhibitor -2, SNCA expr inh 16% and HEK293 viab -13%.

Bioassay records (PubChem BioAssay)
